# ChEMBL document CHEMBL3988442, “University of Dundee, Small-Polar-MMV Screening Library” (2021)
# About 440 (0.52%) of roughly 85,000 compounds showed an effect of 50% or more. This excerpt belongs to a sample that is enriched for strong results.
# Assay: In vitro enzyme assay to detect hydrolysis of chlorophenol red-beta-D-[…] directly proportional to the number of Toxoplasma stably expressing beta-galactosidase
# Assay type: functional, organism-based, Toxoplasma gondii
# Set-up: scale not given: in the data most compounds retested in dose-response had high values
SMILES,Percent Effect (50 µM) [%],Percent Effect (10 µM) [%]
CC(=O)NCCNC(=O)CC(C)C1CCCCC1 (configuration not stated),-13.76,–
CN(C)C(=O)c1cc(-c2ccncc2)[nH]n1,–,-7.126
CN1CCCCC1CCC(=O)NCCc1ccncc1 (configuration not stated),15.39,–
COc1ccc(CN2CCCC2)cc1Oc1ccc2c(c1)CC(CN)O2 (configuration not stated),–,-15.09
CC(C)C(N)C1(CO)CCC1 (configuration not stated),-14.82,–
O=C1CCOc2cc(O)c(F)cc21,-11.53,–
CC(C)c1nc(CN2CCCC3(CCNC3)C2)co1 (configuration not stated),-11.26,–
Cn1nnc2c1C(COCC1CC1)CN(C(=O)Cc1ccsc1)C2 (configuration not stated),–,-4.213
CCS(=O)(=O)N1CCC(NC(=O)c2ccc(Cl)o2)CC1,-2.927,–
CCCNC(=O)N1CCN(CCC)CC1,-47.68,–
CCCc1cc(=O)[nH]c(-n2nc(C3CC3)cc2N)n1,–,94.33
Clc1ccc(CSc2cnn[nH]2)s1,-14.75,–
Cc1n[nH]cc1CNCc1nccs1,-5.718,–
Cc1ccoc1C(=O)NC1CCN(Cc2ccccc2F)CC1,–,-8.886
Cc1cnccc1NCCNC(=O)Cc1ccccn1,-14.36,–
CCn1ncnc1CN1CCCC2(C1)CN(C)C(=O)O2 (configuration not stated),-8.186,–
NC(=O)COc1ccc(CNCCn2cccn2)cc1,11.26,–
C(Cc1noc(C2CNC2)n1)OCC1CC1,84.88,–
CC(=O)N(C)C1CCNCC1,-2.944,–

SMILES,Percent Effect (50 µM) [%],Percent Effect (10 µM) [%]
CN(Cc1ccccc1)C1(CN)CCC1,-8.467,–
O=C(NCc1cccnc1)c1cn(CCc2ccccc2)nn1,–,7.216
CCn1cc(CN(C)S(=O)(=O)c2ccc(Cl)cc2)cn1,–,4.304
CC1c2ncc(COc3cccnc3)n2CCN1C(=O)Cc1ccco1.O=C(O)C(F)(F)F (configuration not stated),–,-0.5977
CCN(CC)C(=O)c1ccccc1N(C)S(C)(=O)=O,-4.295,–
N#CCc1ccc(CO)cc1,-0.5268,–
CCN(CC)S(=O)(=O)N1CCNCC1,-3.294,–
Cn1nc2c(cc1=O)CN(c1ncnc3sccc13)CC2,–,80.8
Cc1nn(C)c(C)c1CN(C)C(=O)c1cc(C(F)(F)F)n(C)n1,–,12.73
CCN1C(=O)C[C@H](CN)[C@H]1c1ccncc1,4.591,–
CC(=O)c1ccc(OCC(O)Cn2ccnc2)cc1 (configuration not stated),57.01,–
CCOc1ccc2ccccc2c1CNCC1CCNCC1.Cl.Cl,–,68.87
COc1ccc(C2CCCN2c2ccnc(C)c2Cl)c(OC)c1 (configuration not stated),–,50.91
OCc1cnc2c(F)cccc2c1,-7.989,–
Cc1cc(C)n(CCC(=O)NC2C=CS(=O)(=O)C2)n1 (configuration not stated),-3.643,–
O=C(NCc1csc(N2CCCC2)n1)C1CNCCO1 (configuration not stated),26.16,–
CC(O)CNC(=O)NCc1cccnc1OC1CCCC1 (configuration not stated),–,-1.891
CC(C)N1CCCN(c2nc(-c3cccnc3)nc3c2cnn3C)CC1,–,55.95
